From PubChem BioAssay
Values joined by “and” are separate entries in the source; they are usually repeats but may differ in a detail not shown here. Identical values can stand only once. A structure can be active in one record and inactive in another. Active and inactive are the calls of the source.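 The calls were made as follows, unless noted: active = mean z-score across replicates of 1.96 or higher in either the MELAS or the Rieske mutant cell line; inactive = the rest.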

What was measured:
[1] = liver-stage malaria parasite growth inhibition, primary screen, cell-based, HepG2, luciferase luminescence, HepG2 viability (AID 624349; in the data active = parasite load remaining mostly below about 12%, no sharp cut-off; inactive = mostly above about 10%;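 also: 100% = mean of DMSO negative control wells on the same plate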); conditions: P. berghei liver stage in HepG2, luciferase luminescence, concentration not given here; parasite load remaining: stronger effect = lower value; viability: measured here: HepG2 viability without parasites
[2] = sensitizers of A549 cells to miR-34 induction, primary screen, imaging, A549 dox-inducible miR-34, nuclei and caspase counts (AID 1347080;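 active = compounds whose cell count with miR-34 switched on is under 0.7 times the count with it off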); conditions: A549 miR-34 inducible, Hoechst nuclei count, 48 h
[3] = survival rescue of mitochondrial mutant cells in low glucose, primary screen, MELAS cybrids, Rieske KO mouse fibroblasts, CellTiter-Glo (AID 1508586);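 also: z relative to plate mean and SD of compound and empty wells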
[4] = viability rescue of complex I mutant cybrids, primary screen, cell-based, galactose medium, ATP luminescence (AID 1645843;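 active = z-score of at least 1.8 in each of two replicates, scored against plate mean and spread of sample wells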;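 also: positive z means more ATP and so rescue of galactose-driven cybrid death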); conditions: complex I mutant cybrid cells, 72 h, stronger effect = higher value
[5] = hESC survival regulators, cell-based (AID 493140; call rule not given here;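 also: cells exposed to compounds for four days before counting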); conditions: human embryonic stem cell survival screen; stronger effect = higher value
[6] = stronger effect = lower value, cell number ratio, induced over uninduced
[7] = measured here: relative caspase fold change +Dox/-Dox
[8] = measured here: total cells with miR-34 induction, stronger effect = lower value
[9] = measured here: total cells without miR-34 induction
[10] = MELAS cybrid survival, CellTiter-Glo 48 h, stronger effect = higher value
[11] = Rieske KO mouse fibroblast survival, CellTiter-Glo 72 h

| Structure (SMILES) | parasite load remaining [1] | viability [1] | fold change [2, 6] | fold change [2, 7] | cell count [2, 8] | cell count [2, 9] | z-score [3, 10] | z-score [3, 11] | z-score [4] | survival [5] |
| --- | --- | --- | --- | --- | --- | --- | --- | --- | --- | --- |
| CCCCC(C)(O)C/C=C/[C@H]1[C@H](O)CC(=O)[C@@H]1CCCCCCC(=O)OC (some centres not stated) | 25.9% (inactive) | 64% | 1.01 (inactive) and 0.901 (inactive) | 1.23 and 1.3 | 5920 and 9930 | 5880 and 11000 | -0.242 (inactive) and 0.112 (inactive) | -0.698 and -0.238 | 0.245 (inactive) |  |
| CNC1(C)[C@H]2CC[C@H](C2)C1(C)C (some centres not stated) | 95.3% (inactive) | 108% | 0.905 (inactive) | 1.29 | 9940 | 11000 | 0.54 (inactive) | -0.569 | 0.66 (inactive) |  |
| COC(=O)c1ccccc1O | 53.2% (inactive) | 98% | 0.851 (inactive) | 1.32 | 10100 | 11800 | -0.407 (inactive) | -0.367 | 0.47 (inactive) |  |
| C=C1CC[C@H](O)C/C1=C/C=C1\CCC[C@]2(C)[C@@H]([C@H](C)CCCC(C)(C)O)CC[C@@H]12 | 63.8% (inactive) | 110% | 1.02 (inactive) and 0.856 (inactive) | 1.06 and 1.42 | 6030 and 8450 | 5930 and 9870 | 0.872 (inactive) | 0.441 | -1.75 (inactive) | 84.6 (inactive) |
| C=C1/C(=C/C=C2/CCC[C@]3(C)[C@@H]([C@H](C)CCCC(C)C)CC[C@@H]23)C[C@@H](O)C[C@@H]1O | 43.3% (inactive) | 115% | 0.847 (inactive) | 0.894 | 8220 | 9710 | 0.628 (inactive) and 0.37 (inactive) | 0.674 and -0.198 | -2.23 (inactive) |  |
| C[C@H](C(=O)O)c1cccc(C(=O)c2ccccc2)c1 | 42.4% (inactive) | 93% | 0.744 (inactive) | 1.59 | 7940 | 10700 | -0.319 (inactive) | -0.518 | 0.4 (inactive) | 115 (inactive) |
| COC(=O)c1ccc(=O)c2nc3/c(=C/O)c(O)cc(=O)c3[nH]c12 | 91.5% (inactive) | 96.5% | 0.984 (inactive) | 1.28 | 3340 | 3400 | 0.379 (inactive) | -0.491 | -0.55 (inactive) |  |
| CC1/C=C/C=C/CC/C=C/C=C/C=C/C=C/C(O[C@@H]2O[C@H](C)[C@@H](O)[C@H](N)[C@@H]2O)CC(O)C(C(=O)O)C(O)CC(=O)CC(O)C(O)CCC(O)CC(O)CC(O)CC(=O)OC(C)C(C)C1O (some centres not stated) | 90.8% (inactive) and 24.4% (inactive) | 111% and 90.5% | 0.86 (inactive) and 0.844 (inactive) | 1.56 and 1.28 | 9420 and 8760 | 11000 and 10400 | 2.26 (active) and 0.353 (inactive) | 0.0499 and 0.288 | 0.5 (inactive) |  |
| O=C(OC1CC2CC3C[C@@H](C1)N2CC3=O)c1c[nH]c2ccccc12 (some centres not stated) | 57.9% (inactive) | 134% | 0.838 (inactive) | 1.48 | 8850 | 10600 | -0.0411 (inactive) | -0.329 | 1.09 (inactive) |  |
| CO[C@@H]1[C@@H](OC(N)=O)[C@H](O)[C@H](Oc2ccc3c(O)c(NC(=O)c4ccc(O)c(CC=C(C)C)c4)c(=O)oc3c2C)OC1(C)C | 81.2% (inactive) | 108% | 0.831 (inactive) | 1.55 | 9200 | 11100 | 0.157 (inactive) | 0.871 | 1.12 (inactive) |  |
| C[N+](C)(C)[C@@H](Cc1c[nH]c(=S)[nH]1)C(=O)[O-] | 52.4% (inactive) | 234% | 0.872 (inactive) | 1.27 | 9810 | 11300 | -0.462 (inactive) | -0.623 | 0.805 (inactive) |  |
| CO/N=C(\C(=O)N[C@@H]1C(=O)N2C(C(=O)[O-])=C(C[N+]3(C)CCCC3)CS[C@H]12)c1csc(N)n1 | 37.1% (inactive) | 100% | 0.872 (inactive) | 1.15 | 9480 | 10900 | -0.344 (inactive) | 0.0422 | 0.485 (inactive) |  |
| Nc1nc(=O)n([C@@H]2CS[C@H](CO)O2)cc1F | 56.6% (inactive) | 160% | 0.911 (inactive) | 1.49 | 10100 | 11100 | 0.34 (inactive) and -0.461 (inactive) | -0.0583 and -0.327 | 0.88 (inactive) |  |
| Cc1c(N)nc([C@H](CC(N)=O)NC[C@H](N)C(N)=O)nc1C(=O)N[C@@H](C(=O)N[C@H](C)[C@@H](O)[C@H](C)C(=O)N[C@@H](C(=O)NCCc1nc(-c2ncc(C(=O)NCCC[S+](C)C)s2)cs1)[C@@H](C)O)[C@@H](O[C@@H]1O[C@@H](CO)[C@@H](O)[C@H](O)[C@@H]1O[C@@H]1O[C@H](CO)[C@@H](O)[C@@H](OC(N)=O)[C@@H]1O)c1cnc[nH]1 | 89.5% (inactive) | 111% | 0.865 (inactive) | 1.1 | 4410 | 5100 | -1.31 (inactive) | -1.18 | -1.23 (inactive) |  |
| CCSc1ccc2c(c1)N(CCCN1CCN(C)CC1)c1ccccc1S2 | 77.3% (inactive) | 70.9% | 0.933 (inactive) | 0.655 | 7330 | 7860 | -1.53 (inactive) | 0.455 |  | 1.5 (inactive) |
